SMN2 splice enh = SMN2 splice variant enhancement | AID 1458 | 210,000 tested, 2.8% active | HEK293 SMN2-luciferase splicing reporter, luminescence, 30-36 h | Potency, µM (highest dose often 46.1 µM), for inactives: at the highest dose activity change, positive = activation, hits mostly activators; also: % of control where 0% means no effect; nearly all actives have a fitted effect of over 55% in size
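HEK293 cells carry an SMN2 minigene-luciferase reporter in which exon 7 inclusion puts luciferase in frame. Cells were seeded at 2000 cells/well, attached for 10-12 hours, then exposed to compounds for 30-36 hours at 37C before ONE-Glo luminescence.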
FLuc counter = firefly luciferase modulation, counter-screen for miR-21 project; P08659; purified FLuc, Km substrates, luminescence inhibition; Potency, µM (series often up to 57.5 µM), for the others: at the highest dose activity change, negative = inhibition, usual class: inhibitors; 360,000 tested, 6.9% active;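 also: plate controls were vehicle for no effect and reference inhibitor for full effect; nearly all actives have a fitted effect of over 55% in size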
Target sequence (P08659 whole entry, looked up): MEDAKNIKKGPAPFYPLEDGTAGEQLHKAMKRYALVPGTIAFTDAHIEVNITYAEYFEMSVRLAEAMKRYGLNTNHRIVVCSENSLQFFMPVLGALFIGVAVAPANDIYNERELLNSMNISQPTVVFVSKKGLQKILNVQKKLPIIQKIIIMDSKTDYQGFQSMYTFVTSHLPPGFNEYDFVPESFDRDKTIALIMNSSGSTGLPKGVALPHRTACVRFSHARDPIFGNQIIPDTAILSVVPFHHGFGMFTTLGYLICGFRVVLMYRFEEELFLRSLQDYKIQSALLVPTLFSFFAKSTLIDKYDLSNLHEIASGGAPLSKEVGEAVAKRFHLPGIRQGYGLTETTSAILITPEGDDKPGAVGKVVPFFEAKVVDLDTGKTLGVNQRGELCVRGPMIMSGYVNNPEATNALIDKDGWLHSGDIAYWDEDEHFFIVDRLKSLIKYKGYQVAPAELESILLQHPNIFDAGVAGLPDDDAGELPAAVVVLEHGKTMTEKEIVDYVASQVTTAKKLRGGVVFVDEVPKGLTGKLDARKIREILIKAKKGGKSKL
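Biochemical qHTS of compounds, final roughly 60 µM downward over six points, against 10 nM purified firefly luciferase using Km concentrations of substrates (10 uM D-luciferin, 10 uM ATP) in Tris acetate pH 7.5 buffer; luminescence output.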
ELG1 genotoxic = induces genotoxicity in HEK293T cells with luciferase-tagged ELG1; Potency, µM (top dose mostly 46 µM), inactives show at the highest dose activity change, positive = activation, usual class: activators; 330,000 tested, 1.3% active; HEK293T ELG1-luciferase reporter, luminescence, 16 h; also: % of control where 0% means no effect; nearly all actives have a fitted effect of over 60% in size
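Screening used a luciferase reporter fused to human ELG1 in HEK293T cells. Luminescence was read on a CCD plate imager after 16 hr exposure and 30 min ONE-Glo incubation.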
KinaseGlo FLuc = counter-screen: inhibitors of Kinase-Glo firefly luciferase. 200,000 tested, 0.28% active. Q27757. Potency, µM (doses to about 38.3 µM), inactives show at the top dose activity change, negative = inhibition, usual class: inhibitors. AID 1379. Kinase-Glo luciferase, ATP luminescence, 8 min; also: % is scaled to controls: 0 for no effect and ±100 for the full control effect; nearly all actives have a fitted effect of over 60% in size
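Compounds were added to a substrate mix at pH 7.2 (50 mM imidazole, 10 uM ATP, within the enzyme's linear range), followed by Kinase-Glo detection reagent; luminescence was measured after 8 minutes at ambient temperature.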
Rab9 promoter act = Rab9 promoter activation; 320,000 tested, 2.8% active; AID 485297; Potency, µM (series often up to 9.22 µM), without a hit: at the top dose activation, negative = inhibition, hits mostly activators; Huh7 Rab9 promoter-luciferase reporter, luminescence, 24 h; also: % of control where 0% means no effect; nearly all actives have a fitted effect of over 60% in size
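Huh7 cells stably carrying Rab9 promoter–luciferase reporter, plated 1500 cells/well, compound added after 2 h and incubated 24 h at 37 °C; luciferase luminescence then read after 10 min with detection reagent.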
NPC1 prom act = NPC1 promoter activation; 320,000 tested, 2.4% active; Huh7 NPC1 promoter luciferase reporter, 24 h; Potency, µM (highest dose often 9.22 µM), inactives show at the highest dose activation, hits mostly activators; also: % of control where 0% means no effect; nearly all actives have a fitted effect of over 60% in size
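Stably transfected Huh7 (NPC1 promoter→luciferase), 1500 cells/well in Opti-MEM + 10% FBS, 2 h settle, then compound 24 h at 37 °C. Luminescence after 10 min with Amplite reagent.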
Starred values were filed as active, the others as inactive; ? = inconclusive; nt = not tested or not shown. An excerpt weighted towards active compounds, which were near 7.3% of everything screened. Calls follow the shape of the dose curve; as a rule, active = well fitted curve in the direction sought with a large enough effect; inconclusive = small, poorly fitted or top-dose-only effect, or another doubt; inactive = no such curve, though single readings can be large; an effect the other way counts as inactive or inconclusive. Potency is read from the fitted curve at half-maximal effect.

SMILES	SMN2 splice enh	FLuc counter	ELG1 genotoxic	KinaseGlo FLuc	Rab9 promoter act	NPC1 prom act
O=C(COC(=O)c1cccnc1)c1ccc(Cl)c(Cl)c1	-2.2%	16.9µM*	0.6%	-3.0%	0.2%	-2.7%
CC(C)CN(CCNC(=O)c1cn(C)c2ccc(S(=O)(=O)N3CCOCC3)cc2c1=O)CC(C)C	-5.0%	2.4%	nt	nt	nt	nt
O=C(Cc1ccc(Cl)cc1)Nc1ccccn1	nt	0.5%	-1.4%	nt	12.1%	13.6%
O=C(NCCN1C(=O)C2C3C=CC(C3)C2C1=O)Nc1ccccc1 (stereo not given)	-12.5%	-6.5%	11.5%	6.5%	1.5%	2.7%
CCOC(=O)C1(Cc2ccccc2)CCCN(C2CCCC2)C1 (stereo not given)	nt	1.0%	0.5%	-3.8%	-5.4%	-4.8%
Cc1c(-c2nc(N)nc(Nc3ccccc3)n2)oc2ccccc12	11.2µM*	4.78µM*	7.31µM*	-1.4%	2.51µM*	1.41µM*
CC(=O)Oc1ccc2c(c1)C(=O)c1ccccc1CO2	-32.3%	4.78µM*	?	-4.3%	6.8%	1.1%
CNS(=O)(=O)c1cccc(C(=O)NNC(=O)c2ccc(COc3ccccc3)cc2)c1	nt	3.1%	-21.6%	nt	-3.5%	1.0%
CSc1ccccc1OCc1cc(C(=O)N2CCNC(=O)C2)no1	nt	3.2%	7.8%	nt	3.9%	5.3%
C=CCn1c(-c2ccc(C)cc2)nc2ccccc21	-21.6%	10.7µM*	?	5.5%	17.7%	10.6%
COc1ccccc1C(=O)N/N=C/C(C)=C/c1ccccc1	nt	9.53µM*	14.4%	nt	14.7%	?
O=C(/C=C\Nc1ccccn1)c1ccc(Cl)cc1	1µM*	0.19µM*	?	?	0.1µM*	0.282µM*
Nc1cc2sc(-c3ccc(C(=O)O)cc3)nc2cc1Cl	1.41µM*	0.675µM*	?	?	0.562µM*	0.794µM*
O=C1CC(/C=C/c2ccc(Cl)cc2)=Nc2ccccc2N1	nt	4.26µM*	?	-9.9%	1.26µM*	2.24µM*
CCOC(=O)N1CCN(S(=O)(=O)c2ccc(C(=O)Nc3nc4ccccc4s3)cc2)CC1	-16.2%	-0.1%	-0.6%	0.7%	-5.6%	-0.2%
CN(C)c1ccc(C(=O)NCC2CCCO2)cc1 (stereo not given)	25.1µM*	?	?	-4.1%	27.9%	?
COc1ccc(C(=O)CSc2ncnc3nc[nH]c23)cc1	nt	?	-6.3%	nt	-5.8%	-2.1%
Cc1ccc(C(C)C)c(OCC(=O)Nc2cccc(S(=O)(=O)NC3=NCCCCC3)c2)c1	nt	0.2%	-19.3%	nt	-1.3%	0.3%
O=Nc1ccc(O)c2ncccc12	nt	-7.8%	?	nt	-37.3%	-31.7%
O=C(Nc1ccc(C(=O)N2CCOCC2)cc1)c1ccc([N+](=O)[O-])cc1	nt	-2.6%	-15.0%	nt	-1.9%	1.8%
NC(=O)CSc1nc(N)c2c3c(sc2n1)CCCCC3	5.0%	8.49µM*	?	-1.1%	19.5%	19.5%
CCOC(=O)C1C(CC)NC(=S)NC1(C)O (stereo not given)	-10.3%	-0.1%	13.7%	-1.2%	-0.5%	-4.7%
CCOc1ccc2nc(SCC3CC3(Cl)Cl)[nH]c2c1 (stereo not given)	nt	7.57µM*	?	nt	3.16µM*	2.51µM*
O=C(Nc1ccccc1)Nc1nc(-c2ccccc2)cs1	nt	?	2.4%	nt	23.1%	22.2%
Nc1ccccc1C#CC(=O)c1ccccc1	nt	6.01µM*	-1.2%	nt	-2.4%	-0.5%
OC(Cn1cncn1)(c1ccc(F)cc1)c1ccc(Cl)cc1 (stereo not given)	nt	0.4%	-1.0%	nt	-8.8%	-3.6%
CC(=C/c1ccccc1)/C=N/NC(=O)c1ccccn1	nt	0.601µM*	?	nt	0.447µM*	0.447µM*
O=P(c1ccccc1)(c1ccccc1)C(O)c1ccccn1 (stereo not given)	nt	-0.4%	0.4%	nt	0.6%	6.3%
CCCCCC(=O)Nc1cccc(C2=NOC3(C2)C[C@H](C(N)=O)N(C(=O)COc2ccc(Cl)cc2)C3)c1 (stereo not given in full)	nt	-16.5%	-15.1%	nt	-5.8%	-9.0%

Screening data as filed in PubChem BioAssay.
